# Source: PubChem BioAssay
# A number with no mark means an inactive call.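 The calls were made as follows: active = z-score of at least 1.8 in each of two replicates, scored against plate mean and spread of sample wells; inactive = the rest.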
# Experiment: viability rescue of complex I mutant cybrids, primary screen, cell-based, galactose medium, ATP luminescence (AID 1645843);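 also: positive z means more ATP and so rescue of galactose-driven cybrid death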
# Details: complex I mutant cybrid cells, 72 h, active compounds read high
row,Compound,z-score
1,CC(CCN1CCC(Cn2cc(CCO)nn2)CC1)CC(C)(C)C (stereo not given),-0.27
2,Cc1c(C(=O)N2CCSCC2)c(-c2ccccc2)nn1-c1ccccc1,1.96
3,O=c1c2cccc(F)c2ncn1CCC1CCCCN1C1CCCC1 (stereo not given),-0.825
4,CC(C)CN1CCN(c2ccc(C(F)(F)F)cn2)C(C)C1=O (stereo not given),-0.56
5,CCC(CC)(CCC#N)CNC1COC2(CCCCC2)C1 (stereo not given),-0.53
6,COc1ccc(C(C)=O)c(OC2(C(=O)O)CCSCC2)c1,-0.58
7,COc1cccc2ccc(-c3ccc(C(=O)N(C)C)cc3)nc12,1.37
8,CC(=O)N[C@@H](CC(C)C)C(=O)N1CCC(n2cc(C(C)(C)N)nn2)CC1,-0.505
9,Cc1cc(CN2CCOC(CN)C2)ccc1OC1(C(=O)O)CCSCC1 (stereo not given),-0.415
10,Cc1cnc(CNC(=O)c2cccc(Nc3ncnc4c3cnn4C)c2)cn1,-0.83
11,O=C(CC1CCCCCC1)N1CCC(n2cc(C3CC3)nn2)CC1,-0.455
12,OC[C@@H](Cc1ccccc1)NC1CCCCCC1,-0.55
13,Cc1cc(CN2CCNCC2)ccc1OC1(C(=O)O)CCSCC1,0.115
14,Cn1cc(-c2cc(C(=O)N3CCc4ccccc4C3)c3cc(F)ccc3n2)cn1,1
15,CC1(C)CCN(C(=O)c2cc(-c3cnc(C4CC4)nc3)nc3ccc(F)cc23)C1,-0.54
16,O=C(c1cc(-c2cncnc2)nc2cc(F)ccc12)N1CCCC1Cc1cccnc1 (stereo not given),0.765
17,Cc1nn(C)c(C)c1-c1ccnc(N(C)Cc2cnn(C(C)C)c2)n1,0.67
18,CCCCc1cn(C2CCN(C3Cc4ccccc4C3)CC2)nn1,-0.33
19,Cc1c(C(F)(F)F)nc(-c2ccc(CN(C)Cc3ccccn3)cc2)[nH]c1=O,-0.485
20,CCc1noc(CN(C(=O)c2ccccc2-n2cccn2)C(C)C)n1,-0.655

row,Compound,z-score
1,Cc1nn(C)c(C)c1-c1ccnc(N2CCC(C(=O)NCc3ccccn3)CC2)n1,1.16
2,O=C(Nc1ccc2nccnc2c1)c1csc(Cc2ccccc2)n1,-1.07
3,O=C(c1ccc(-n2ccnc2)cc1)N1CCc2[nH]nc(-c3ccccc3)c2C1,-1
4,Cc1ccc2c(C(=O)N3CCC(C)(C)C3)cc(-c3cnn(C(C)C)c3)nc2c1,-0.01
5,Cc1c(C(F)(F)F)nc(-c2ccc(CN3CCN(C)C(=O)C3)cc2)[nH]c1=O,-0.5
6,CCC1(CC)CC1C(=O)N1CCC(n2cc(C(C)(C)O)nn2)CC1 (stereo not given),-0.515
7,OC1(c2ccccc2)CCN(Cc2ccccc2Cl)C1 (stereo not given),-1.11
8,Cc1ccc2c(C(=O)N3CCN(C)C(=O)C3C)cc(-c3cnn(C(C)C)c3)nc2c1 (stereo not given),-0.56
9,CC1(C)CCN(C(=O)c2cc(-c3cnc(C4CC4)nc3)nc3cc(F)ccc23)C1,-0.56
10,O=c1c2sccc2ncn1Cc1nc2ccccc2[nH]1,0.03
11,CC(C)c1n[nH]c2c1CN(C(=O)C1CCCCCC1)CC2,-0.485
12,COc1ccc(OC)c(-c2ccc3nc(C)ccc3c2)c1,-1.14
13,CCCn1cnc(NC(=O)NC2CCN(Cc3ccccc3)CC2)n1,0.58
14,COc1ccc(C(=O)N2CCNC(=O)C2Cc2ccccc2)cc1F (stereo not given),-0.505
15,CCCCc1cc(=O)[nH]c(-c2ccc(CN3CCC(F)(F)CC3)cc2)n1,0.255
16,C=C1C2(C(=O)N3CCCC(C(=O)N4CCOCC4)C3)CCC(C2)C1(C)C (stereo not given),-0.555
17,Cc1cccc2c(C(=O)N(C)C(C)C)cc(-c3cnn(C(C)(C)C)c3)nc12,1.41
18,CCC(CC)CN1CCC(N2CCSCC2)CC1,-0.55
19,COc1cccc(C(=O)N2CCC(n3cc(-c4ccccn4)nn3)CC2)c1,0.785
20,CC(C)(O)c1cn(C2CCN(C(=O)CCC(=O)N3CCCCCC3)CC2)nn1,-0.545
